Measured values as given in the supplement of paper PMC10849652.
The full data set covers some 7,900 targets. This sample favours those with a hit. About 0.6% of all pairs of compound and target were hits.

Key:
Assay in all cases: log2 fold change, soluble protein after heating vs DMSO (PISA); higher = thermal stabilisation; K562 cells, 10 uM, 30 min; active = over 0.2 and 3.5 SD of the protein, either way, in both replicates (recomputed)
erlotinib = compound: C#Cc1cccc(Nc2ncnc3cc(OCCOC)c(OCCOC)cc23)c1 [erlotinib]
In short: (§1)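 K562 cells at 2×10^6 cells/mL were given 10 μM compound for 30 min. Aliquots then went through 3 min of heating across 48°C-58°C, were pooled, and were extracted in PBS with 0.5% NP-40 at 4°C, and the supernatant after 21,000xg for 90 min was quantified by TMTpro 16plex LC-MS/MS with channel sums equalised. Thermal stability relative to control samples, from duplicates, is given as log2 fold change.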

[1] = compound: C/C(=N\NC(=O)C1=CC(=CC=C1)S(=O)(=O)N2CCOCC2)/C3=C(C=CC(=C3)Cl)O
In short: as §1

[2] = compound: C1=CC(=CC=C1C2=NC3=C(N2)C=C(C=C3)C(=O)N)OC4=CC=C(C=C4)Cl
In short: as §1

[3] = compound: C1=CC2=C(C=CC(=C2)/C=C\3/C(=O)NC(=NCC4=CC=CS4)S3)N=C1
In short: as §1

[4] = compound: C1=CC2=NC=CN=C2C=C1/C=C/3\C(=O)NC(=O)S3
In short: as §1

[5] = compound: C1=CC=C(C=C1)C2=NC(=C(N2)C3=CC=NC=C3)C4=CC(=C(C=C4)Cl)O
In short: as §1

[6] = compound: C1=CC=C2C(=C1)C3=NNC4=CC=CC(=C43)C2=O
In short: as §1

[7] = compound: C1CCN(C1)C(=O)NC2=CC=CC(=C2)NC3=NC=C(C(=N3)NCCC4=CN=CN4)Br
In short: as §1

[8] = compound: C1CN(CCC1(CC2=CC=C(C=C2)Cl)N)C3=NC=NC4=C3C=CN4
In short: as §1

IRAK-1-4 Inhibitor I = compound: C1COCCN1CCN2C3=CC=CC=C3N=C2NC(=O)C4=CC(=CC=C4)[N+](=O)[O-] [IRAK-1-4 Inhibitor I]
In short: as §1

ibrutinib = compound: C=CC(=O)N1CCC[C@@H](n2nc(-c3ccc(Oc4ccccc4)cc3)c3c(N)ncnc32)C1 [ibrutinib]
In short: as §1

[9] = compound: CC(=O)c1cnc2ccc(-c3cc(Cl)c(O)c(Cl)c3)nc2c1N[C@H]1CC[C@H](CN(C)C)CC1
In short: as §1

ralimetinib = compound: CC(C)(C)Cn1c(N)nc2ccc(-c3[nH]c(C(C)(C)C)nc3-c3ccc(F)cc3)nc21 [ralimetinib]
In short: as §1

[10] = compound: CC(C)C1=C2N=C(C=C(N2N=C1)NCC3=CC=CC=C3)NCCCCCCN
In short: as §1

[11] = compound: CC(C)C[C@@H](C=O)NC(=O)[C@H](CC(C)C)NC(=O)[C@H](CC(C)C)NC(=O)OCc1ccccc1
In short: as §1

pinometostat = compound: CC(C)N(C[C@H]1O[C@@H](n2cnc3c(N)ncnc32)[C@H](O)[C@@H]1O)[C@H]1C[C@@H](CCc2nc3cc(C(C)(C)C)ccc3[nH]2)C1 [pinometostat]
In short: as §1

[12] = compound: CC1=C(C(CC(=O)N1)C2=CC=C(C=C2)C(F)(F)F)C(=O)NC3=C(C=C4C(=C3)C=NN4)F
In short: as §1

[13] = compound: CC1=C(C2=C(C=C1)C(=O)C3=CC=CC=C3N2CCCN)C
In short: as §1

[14] = compound: C1=CC(=C(C=C1Cl)C2=NC3=NC=CN=C3C(=N2)NC4=CC=NC=C4)F
In short: as §1

[15] = compound: CC(C)(O)CC(=O)NCCn1ccc2ncnc(Nc3ccc(Oc4cccc(C(F)(F)F)c4)c(Cl)c3)c21
In short: as §1

Measured: log2 fold change

CYP24A1 (UniProt Q07973)
Sequence of UniProt Q07973 (Q07973 whole entry, looked up): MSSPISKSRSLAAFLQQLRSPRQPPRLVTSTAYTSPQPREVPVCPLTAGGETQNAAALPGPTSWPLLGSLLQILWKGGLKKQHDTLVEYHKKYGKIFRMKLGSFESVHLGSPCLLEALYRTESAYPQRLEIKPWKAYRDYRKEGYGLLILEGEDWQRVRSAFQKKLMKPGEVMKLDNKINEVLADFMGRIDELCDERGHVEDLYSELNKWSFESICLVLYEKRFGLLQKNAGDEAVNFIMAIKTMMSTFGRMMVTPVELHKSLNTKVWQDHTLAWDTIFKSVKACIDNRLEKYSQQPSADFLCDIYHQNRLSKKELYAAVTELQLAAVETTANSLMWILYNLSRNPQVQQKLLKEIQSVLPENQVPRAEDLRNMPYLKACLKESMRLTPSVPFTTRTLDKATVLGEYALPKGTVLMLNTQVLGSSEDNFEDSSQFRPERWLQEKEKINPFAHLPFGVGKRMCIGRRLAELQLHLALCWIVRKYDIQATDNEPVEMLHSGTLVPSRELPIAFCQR
inactive: erlotinib -0.042 | [2] -0.072 | [3] 0.015 | [4] -0.13 | [5] 0.091 | [6] -0.057 | [7] 0.179 | [8] 0.046 | IRAK-1-4 Inhibitor I -0.162 | ibrutinib -0.044 | [9] 0.187 | ralimetinib 0.412 | [10] 0.069 | [11] 0.31 | pinometostat 0.276 | [12] 0.083 | [13] -0.089
active: [1] -0.796

FAM117B (UniProt Q6P1L5)
inactive: erlotinib 0.088 | [1] 0.053 | [14] -0.134 | [2] 0.079 | [3] 0.098 | [5] 0.151 | [6] 0.099 | [7] 0.165 | [8] 0.09 | IRAK-1-4 Inhibitor I 0.238 | [9] -0.593 | ralimetinib -0.177 | [15] -0.255 | [10] 0.144 | [11] 0.016 | pinometostat -0.175 | [13] 0.037

DCAF6 isoform 3 (UniProt Q58WW2)
inactive: erlotinib 0.035 | [1] 0 | [14] 0.035 | [2] 0.014 | [3] 0.007 | [4] 0.045 | [5] 0.008 | [6] -0.036 | [7] 0.042 | [8] 0.055 | IRAK-1-4 Inhibitor I 0.025 | ibrutinib -0.004 | [9] -0.018 | ralimetinib -0.022 | [15] -0.022 | [10] 0.056 | [11] 0.023 | pinometostat -0.004 | [12] 0.015 | [13] -0.034

CTSC (UniProt P53634)
inactive: erlotinib -0.002 | [1] 0.016 | [14] 0.022 | [2] -0.031 | [3] 0.014 | [4] 0.004 | [5] 0.028 | [6] 0.009 | [7] -0.02 | [8] 0.138 | IRAK-1-4 Inhibitor I 0.008 | ibrutinib 0.011 | [9] -0.003 | ralimetinib -0.034 | [15] 0.016 | [10] -0.061 | [11] 0.015 | pinometostat -0.031 | [12] -0.018 | [13] -0.038

FAF2 (UniProt Q96CS3)
Sequence of UniProt Q96CS3 (Q96CS3 whole entry, looked up): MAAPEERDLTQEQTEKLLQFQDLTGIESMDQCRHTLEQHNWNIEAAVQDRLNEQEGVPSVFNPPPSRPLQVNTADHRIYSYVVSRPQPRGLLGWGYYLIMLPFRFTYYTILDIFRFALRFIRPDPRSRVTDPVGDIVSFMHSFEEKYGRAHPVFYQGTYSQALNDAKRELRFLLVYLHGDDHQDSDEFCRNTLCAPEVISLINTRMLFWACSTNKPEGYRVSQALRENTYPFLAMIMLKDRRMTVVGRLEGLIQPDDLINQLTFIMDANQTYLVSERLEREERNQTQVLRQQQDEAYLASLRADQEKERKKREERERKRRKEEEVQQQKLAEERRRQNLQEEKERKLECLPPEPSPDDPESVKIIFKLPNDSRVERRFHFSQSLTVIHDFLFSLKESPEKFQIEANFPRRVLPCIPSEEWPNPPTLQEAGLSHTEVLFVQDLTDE
inactive: erlotinib 0.009 | [1] 0.078 | [14] -0.003 | [2] 0.02 | [3] 0.049 | [4] 0.03 | [5] 0.15 | [6] 0.009 | [7] 0.035 | [8] 0.004 | IRAK-1-4 Inhibitor I 0 | ibrutinib -0.026 | [9] -0.034 | ralimetinib 0.103 | [15] -0.029 | [10] -0.044 | [11] 0.03 | pinometostat 0.053 | [12] 0.008 | [13] 0.044

ELOVL7 (UniProt A1L3X0)
inactive: erlotinib -0.008 | [1] 0.062 | [14] -0.065 | [2] 0.009 | [3] 0.182 | [6] -0.162 | [7] 0.078 | [8] 0.065 | [9] 0.059 | [15] -0.177 | [13] 0.062
active: [10] -0.617

EZH2 isoform 2 (UniProt Q15910)
inactive: erlotinib -0.036 | [1] 0.129 | [14] 0.163 | [2] 0.084 | [3] 0.046 | [4] 0.048 | [6] 0.054 | [7] -0.106 | [8] -0.062 | IRAK-1-4 Inhibitor I -0.247 | ibrutinib -0.114 | [9] 0.115 | [15] -0.041 | [10] -0.239 | pinometostat 0.068 | [13] -0.11

DDX46 (UniProt Q7L014)
Sequence of UniProt Q7L014 (Q7L014 whole entry, looked up): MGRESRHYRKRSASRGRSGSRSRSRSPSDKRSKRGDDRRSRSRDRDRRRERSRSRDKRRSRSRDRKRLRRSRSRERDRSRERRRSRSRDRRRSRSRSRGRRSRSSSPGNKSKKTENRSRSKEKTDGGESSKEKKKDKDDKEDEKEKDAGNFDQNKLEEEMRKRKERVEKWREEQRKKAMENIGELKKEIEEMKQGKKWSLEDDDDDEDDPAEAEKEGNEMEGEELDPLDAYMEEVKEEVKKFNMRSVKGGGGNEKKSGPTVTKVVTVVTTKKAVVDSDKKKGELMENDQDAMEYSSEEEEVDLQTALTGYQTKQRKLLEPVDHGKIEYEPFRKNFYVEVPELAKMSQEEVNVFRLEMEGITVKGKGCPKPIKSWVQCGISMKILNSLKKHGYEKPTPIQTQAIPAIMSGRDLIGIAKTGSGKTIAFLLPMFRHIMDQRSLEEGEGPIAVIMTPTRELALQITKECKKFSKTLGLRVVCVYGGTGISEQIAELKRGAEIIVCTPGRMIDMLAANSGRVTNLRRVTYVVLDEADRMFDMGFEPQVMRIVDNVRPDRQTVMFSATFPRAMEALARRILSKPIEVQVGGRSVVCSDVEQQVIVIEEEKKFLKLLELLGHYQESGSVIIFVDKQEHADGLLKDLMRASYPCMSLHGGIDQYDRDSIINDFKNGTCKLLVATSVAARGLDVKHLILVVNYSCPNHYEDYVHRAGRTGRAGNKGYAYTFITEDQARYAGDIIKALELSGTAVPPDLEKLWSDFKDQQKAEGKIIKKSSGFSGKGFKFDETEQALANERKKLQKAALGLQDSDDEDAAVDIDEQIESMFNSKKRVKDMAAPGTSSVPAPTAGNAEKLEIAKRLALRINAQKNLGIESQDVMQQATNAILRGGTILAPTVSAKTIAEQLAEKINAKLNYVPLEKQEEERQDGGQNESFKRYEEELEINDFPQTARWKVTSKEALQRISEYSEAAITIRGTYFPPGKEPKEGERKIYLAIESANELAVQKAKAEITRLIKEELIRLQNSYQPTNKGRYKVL
inactive: erlotinib 0.053 | [1] 0.23 | [14] 0.134 | [2] 0.081 | [3] 0.034 | [4] 0 | [5] -0.023 | [6] -0.022 | [7] -0.062 | [8] -0.141 | IRAK-1-4 Inhibitor I -0.113 | ibrutinib -0.034 | [9] -0.299 | ralimetinib -0.095 | [15] -0.18 | [10] -0.034 | [11] 0.026 | pinometostat -0.066 | [12] -0.107 | [13] 0.152

ESYT1 isoform 2 (UniProt Q9BSJ8)
Sequence of UniProt Q9BSJ8 (Q9BSJ8 whole entry, looked up): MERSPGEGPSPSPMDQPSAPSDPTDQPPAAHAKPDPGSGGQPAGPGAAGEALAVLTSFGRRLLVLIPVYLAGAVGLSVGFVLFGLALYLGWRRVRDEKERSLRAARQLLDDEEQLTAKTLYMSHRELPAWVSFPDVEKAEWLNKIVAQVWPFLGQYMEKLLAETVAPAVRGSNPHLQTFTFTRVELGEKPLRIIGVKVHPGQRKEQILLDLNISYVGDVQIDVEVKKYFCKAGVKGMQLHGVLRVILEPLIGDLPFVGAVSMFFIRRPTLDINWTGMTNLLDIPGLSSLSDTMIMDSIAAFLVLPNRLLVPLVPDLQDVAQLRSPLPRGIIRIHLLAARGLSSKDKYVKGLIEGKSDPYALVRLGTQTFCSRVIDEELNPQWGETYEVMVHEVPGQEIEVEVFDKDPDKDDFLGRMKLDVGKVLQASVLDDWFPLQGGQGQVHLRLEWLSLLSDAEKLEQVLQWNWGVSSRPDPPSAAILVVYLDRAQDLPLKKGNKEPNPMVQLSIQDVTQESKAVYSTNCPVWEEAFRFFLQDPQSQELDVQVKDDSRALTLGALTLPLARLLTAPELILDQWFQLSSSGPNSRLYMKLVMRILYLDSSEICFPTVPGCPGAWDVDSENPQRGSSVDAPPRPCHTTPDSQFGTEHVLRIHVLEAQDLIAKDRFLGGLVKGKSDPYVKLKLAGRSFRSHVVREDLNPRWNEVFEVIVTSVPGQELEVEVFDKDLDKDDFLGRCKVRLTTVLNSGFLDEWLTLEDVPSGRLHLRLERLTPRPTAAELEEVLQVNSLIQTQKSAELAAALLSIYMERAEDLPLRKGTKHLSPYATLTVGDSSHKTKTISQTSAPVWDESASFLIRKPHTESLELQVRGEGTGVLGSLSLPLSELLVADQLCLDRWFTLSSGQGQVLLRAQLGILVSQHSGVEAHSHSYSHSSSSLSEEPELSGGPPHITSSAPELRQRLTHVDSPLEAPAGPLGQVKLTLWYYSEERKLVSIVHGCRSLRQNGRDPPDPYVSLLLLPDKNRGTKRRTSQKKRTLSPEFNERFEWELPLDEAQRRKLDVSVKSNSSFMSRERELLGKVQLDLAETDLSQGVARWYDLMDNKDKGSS
inactive: erlotinib 0.039 | [1] 0.081 | [14] -0.016 | [2] -0.05 | [3] 0.035 | [4] -0.069 | [5] -0.042 | [6] 0.043 | [7] -0.11 | [8] -0.092 | IRAK-1-4 Inhibitor I -0.126 | ibrutinib -0.046 | [9] -0.048 | ralimetinib 0 | [15] -0.075 | [11] 0.053 | pinometostat 0.152 | [12] -0.018 | [13] 0.031
active: [10] -0.321

E2F4 (UniProt Q16254)
Sequence of UniProt Q16254 (Q16254 whole entry, looked up): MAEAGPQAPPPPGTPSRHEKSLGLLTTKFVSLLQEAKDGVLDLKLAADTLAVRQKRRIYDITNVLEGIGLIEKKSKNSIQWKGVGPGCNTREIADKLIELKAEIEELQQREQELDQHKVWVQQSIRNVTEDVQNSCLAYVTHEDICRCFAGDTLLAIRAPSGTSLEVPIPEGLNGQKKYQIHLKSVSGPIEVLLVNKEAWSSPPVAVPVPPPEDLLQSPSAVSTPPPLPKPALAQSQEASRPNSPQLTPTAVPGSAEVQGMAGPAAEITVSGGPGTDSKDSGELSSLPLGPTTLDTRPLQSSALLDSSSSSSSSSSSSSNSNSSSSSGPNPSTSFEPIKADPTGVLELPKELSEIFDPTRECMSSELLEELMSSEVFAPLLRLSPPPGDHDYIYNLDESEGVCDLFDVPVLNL
inactive: erlotinib 0.021 | [1] -0.003 | [14] 0.019 | [2] -0.003 | [3] 0.029 | [4] 0.043 | [5] -0.064 | [6] -0.02 | [7] -0.071 | [8] -0.022 | IRAK-1-4 Inhibitor I -0.025 | ibrutinib -0.009 | [9] -0.073 | ralimetinib 0.011 | [15] -0.072 | [10] -0.167 | [11] 0.038 | pinometostat 0.001 | [12] 0 | [13] -0.119

DNAJC1 (UniProt Q96KC8)
Sequence of UniProt Q96KC8 (Q96KC8 whole entry, looked up): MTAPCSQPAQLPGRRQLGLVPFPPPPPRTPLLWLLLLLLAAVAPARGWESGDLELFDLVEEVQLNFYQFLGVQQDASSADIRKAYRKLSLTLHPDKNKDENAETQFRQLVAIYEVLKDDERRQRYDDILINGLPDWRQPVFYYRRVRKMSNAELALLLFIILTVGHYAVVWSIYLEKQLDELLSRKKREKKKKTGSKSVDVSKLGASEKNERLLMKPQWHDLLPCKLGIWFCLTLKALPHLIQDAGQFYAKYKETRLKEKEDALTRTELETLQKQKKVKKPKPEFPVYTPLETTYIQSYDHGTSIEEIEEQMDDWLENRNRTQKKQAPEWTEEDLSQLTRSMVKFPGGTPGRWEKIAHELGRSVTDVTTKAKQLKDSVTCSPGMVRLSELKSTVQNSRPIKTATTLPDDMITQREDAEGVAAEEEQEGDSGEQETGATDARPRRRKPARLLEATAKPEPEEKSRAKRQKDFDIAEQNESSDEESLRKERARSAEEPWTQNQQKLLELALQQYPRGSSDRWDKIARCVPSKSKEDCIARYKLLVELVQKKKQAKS
inactive: erlotinib 0.001 | [1] 0.096 | [14] 0.059 | [2] 0.014 | [3] 0.082 | [4] 0.004 | [5] -0.021 | [6] -0.022 | [7] -0.001 | [8] 0.027 | IRAK-1-4 Inhibitor I 0.017 | ibrutinib 0.02 | [9] -0.026 | ralimetinib -0.081 | [15] -0.117 | [11] 0.025 | pinometostat -0.037 | [12] -0.012 | [13] 0.019
active: [10] -0.462

DDX27 (UniProt Q96GQ7)
inactive: erlotinib 0.104 | [1] -0.116 | [14] -0.287 | [2] 0.015 | [3] 0.059 | [5] -0.039 | [6] 0.025 | [7] -0.064 | [8] -0.259 | IRAK-1-4 Inhibitor I -0.037 | [9] 0.115 | ralimetinib 0.04 | [15] 0.106 | [10] -0.177 | [11] 0.104 | pinometostat 0.311 | [12] -0.344 | [13] -0.351

EIF2AK1 (UniProt Q9BQI3)
Sequence of UniProt Q9BQI3 (Q9BQI3 whole entry, looked up): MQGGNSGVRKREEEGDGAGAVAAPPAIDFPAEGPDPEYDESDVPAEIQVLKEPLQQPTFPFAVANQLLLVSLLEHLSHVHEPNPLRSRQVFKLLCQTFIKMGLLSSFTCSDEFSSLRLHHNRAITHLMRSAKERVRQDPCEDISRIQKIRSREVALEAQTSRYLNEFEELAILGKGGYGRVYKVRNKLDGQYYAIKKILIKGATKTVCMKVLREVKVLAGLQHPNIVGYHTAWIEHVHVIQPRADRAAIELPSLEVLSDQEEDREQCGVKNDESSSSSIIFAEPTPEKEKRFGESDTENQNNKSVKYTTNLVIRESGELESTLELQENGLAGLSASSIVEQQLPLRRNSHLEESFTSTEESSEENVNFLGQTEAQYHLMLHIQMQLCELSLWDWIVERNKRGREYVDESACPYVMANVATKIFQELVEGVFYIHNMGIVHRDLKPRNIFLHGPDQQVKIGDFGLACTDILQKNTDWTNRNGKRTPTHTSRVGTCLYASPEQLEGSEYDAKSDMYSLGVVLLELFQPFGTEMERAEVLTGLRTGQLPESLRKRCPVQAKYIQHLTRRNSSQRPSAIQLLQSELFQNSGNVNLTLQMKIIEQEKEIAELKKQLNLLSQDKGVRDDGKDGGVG
inactive: erlotinib -0.002 | [1] 0.006 | [14] -0.042 | [2] 0 | [3] -0.029 | [4] -0.114 | [5] -0.029 | [6] 0.021 | [7] -0.007 | [8] 0.012 | IRAK-1-4 Inhibitor I -0.016 | ibrutinib 0.018 | [9] 0.035 | ralimetinib -0.011 | [15] 0.056 | [10] 0.023 | pinometostat 0.031 | [13] -0.114
active: [11] 0.279

DENND10 (UniProt Q8TCE6)
inactive: erlotinib -0.01 | [1] -0.005 | [14] -0.049 | [2] -0.08 | [3] -0.051 | [4] 0.018 | [5] 0 | [6] -0.04 | [7] 0.063 | [8] 0.083 | ibrutinib 0.037 | [9] 0 | ralimetinib -0.003 | [15] -0.025 | [10] -0.119 | [11] 0.016 | [12] 0.059 | [13] -0.185

CTSV (UniProt O60911)
Sequence of UniProt O60911 (O60911 whole entry, looked up): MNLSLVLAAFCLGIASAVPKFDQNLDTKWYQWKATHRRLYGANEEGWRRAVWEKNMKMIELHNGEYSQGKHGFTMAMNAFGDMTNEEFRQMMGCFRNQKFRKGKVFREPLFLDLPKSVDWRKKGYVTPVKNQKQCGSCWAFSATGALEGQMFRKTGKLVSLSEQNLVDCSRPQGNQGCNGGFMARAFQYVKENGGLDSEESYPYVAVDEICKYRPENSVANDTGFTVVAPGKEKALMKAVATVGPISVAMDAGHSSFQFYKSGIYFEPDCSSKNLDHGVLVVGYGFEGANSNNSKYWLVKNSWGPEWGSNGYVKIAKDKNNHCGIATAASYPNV
inactive: erlotinib 0.043 | [1] -0.105 | [14] 0.023 | [2] -0.054 | [3] 0.035 | [4] -0.004 | [5] 0.024 | [6] 0.023 | [7] 0.04 | [8] 0.022 | IRAK-1-4 Inhibitor I 0.032 | ibrutinib -0.002 | [9] 0.09 | ralimetinib -0.035 | [15] -0.005 | [11] 0.14 | pinometostat 0.011 | [12] -0.054 | [13] 0.125
active: [10] -0.917

DHCR7 (UniProt Q9UBM7)
inactive: erlotinib 0.113 | [1] 0.041 | [14] -0.095 | [2] -0.056 | [3] 0.071 | [4] 0.022 | [5] 0.038 | [6] -0.003 | [7] -0.037 | IRAK-1-4 Inhibitor I -0.045 | ibrutinib -0.091 | [9] -0.085 | ralimetinib 0.056 | [15] 0.067 | [10] -0.021 | [11] 0.011 | pinometostat 0.199 | [12] 0.037 | [13] 0.15
active: [8] 0.623

EIF2AK3 (UniProt Q9NZJ5)
inactive: erlotinib 0.056 | [1] 0.022 | [14] 0.091 | [2] -0.222 | [3] 0.421 | [4] -0.311 | [6] -0.016 | [7] 0.148 | [8] 0.075 | IRAK-1-4 Inhibitor I -0.136 | ibrutinib 0.13 | [9] -0.369 | [15] -0.322 | [10] 0.011 | pinometostat -0.048 | [12] -0.106 | [13] 0.032
